Drawing on publication PMC7862700, “An all-to-all approach to the identification of sequence-specific readers for epigenetic DNA modifications on cytosine”, this text covers binding signal for two sequences.

Experiment in all cases: DAPPL (digital affinity profiling via proximity ligation, sequencing); 10 mM Tris-HCl pH 7.5, 50 mM NaCl, 1 mM DTT, 4% glycerol, room temperature, 30 min; GST-TFs on glutathione beads, 16-mer random dsDNA library, 0.1% formaldehyde crosslink after washing; high values mean tight binding
Settings in all cases: protein: recombinant; tags: N-terminal GST; dsDNA, one strand shown

For one test, the target named is T1, FLI1 (Homo sapiens, UniProt Q01543 1-452).
T1 sequence: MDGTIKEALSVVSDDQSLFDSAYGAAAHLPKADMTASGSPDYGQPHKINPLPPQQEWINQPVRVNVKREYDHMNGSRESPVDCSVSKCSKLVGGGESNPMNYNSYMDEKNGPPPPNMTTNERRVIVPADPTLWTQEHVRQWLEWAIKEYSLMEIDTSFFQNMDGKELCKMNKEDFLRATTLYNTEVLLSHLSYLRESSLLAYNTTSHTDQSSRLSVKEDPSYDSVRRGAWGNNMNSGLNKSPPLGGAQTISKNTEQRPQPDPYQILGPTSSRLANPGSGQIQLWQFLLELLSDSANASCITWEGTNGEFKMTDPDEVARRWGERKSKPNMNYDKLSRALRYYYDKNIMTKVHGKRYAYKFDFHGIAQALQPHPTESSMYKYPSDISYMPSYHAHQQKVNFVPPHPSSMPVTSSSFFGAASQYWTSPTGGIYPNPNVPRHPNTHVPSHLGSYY
In a few lines: (§1)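 A tag-only sample was pooled with DNA-barcoded human transcription factors that had been expressed in yeast as GST fusions and captured on glutathione beads. The pools were incubated for 30 min at room temperature with 200 nmole of a random double-stranded 16-mer DNA library in Tris/NaCl/DTT/glycerol buffer, then washed, crosslinked with 0.1% formaldehyde, proximity-ligated (BsaI/T4 ligase, 1 h, 37 °C), PCR-amplified and sequenced on an Illumina NextSeq500. Binding signal is each hexamer's read frequency for a factor divided by its frequency for the tag-only sample.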

Another test addresses T2, ELK1 (Homo sapiens, UniProt P19419 1-428).
T2 sequence: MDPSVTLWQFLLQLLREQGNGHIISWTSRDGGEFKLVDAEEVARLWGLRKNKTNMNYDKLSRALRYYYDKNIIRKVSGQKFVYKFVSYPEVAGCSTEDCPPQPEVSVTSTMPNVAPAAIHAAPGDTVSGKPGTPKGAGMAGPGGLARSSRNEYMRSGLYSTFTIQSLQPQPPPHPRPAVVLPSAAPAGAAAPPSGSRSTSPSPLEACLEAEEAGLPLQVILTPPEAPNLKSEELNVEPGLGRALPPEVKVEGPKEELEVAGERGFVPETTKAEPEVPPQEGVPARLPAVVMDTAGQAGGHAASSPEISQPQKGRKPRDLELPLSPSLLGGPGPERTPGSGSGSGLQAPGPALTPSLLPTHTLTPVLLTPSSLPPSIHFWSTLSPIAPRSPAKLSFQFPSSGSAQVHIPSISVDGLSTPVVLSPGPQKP
In a few lines:
as §1

A further test has as its target T3, GABPA (Homo sapiens, UniProt Q06546 1-454).
T3 sequence: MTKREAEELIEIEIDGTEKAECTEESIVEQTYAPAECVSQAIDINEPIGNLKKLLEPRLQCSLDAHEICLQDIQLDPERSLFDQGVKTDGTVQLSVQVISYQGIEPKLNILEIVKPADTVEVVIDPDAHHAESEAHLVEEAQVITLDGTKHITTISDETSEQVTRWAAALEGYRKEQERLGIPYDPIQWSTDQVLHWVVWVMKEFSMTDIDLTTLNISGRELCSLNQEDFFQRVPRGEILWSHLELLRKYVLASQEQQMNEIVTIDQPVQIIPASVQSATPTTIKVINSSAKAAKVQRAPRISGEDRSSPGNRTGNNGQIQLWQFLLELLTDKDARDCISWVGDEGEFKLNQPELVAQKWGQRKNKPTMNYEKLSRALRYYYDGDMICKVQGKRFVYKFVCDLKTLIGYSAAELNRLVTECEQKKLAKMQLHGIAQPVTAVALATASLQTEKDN
In a few lines: as §1

The next test concerns the target T4, ERG (Homo sapiens, UniProt P11308 1-479).
T4 sequence: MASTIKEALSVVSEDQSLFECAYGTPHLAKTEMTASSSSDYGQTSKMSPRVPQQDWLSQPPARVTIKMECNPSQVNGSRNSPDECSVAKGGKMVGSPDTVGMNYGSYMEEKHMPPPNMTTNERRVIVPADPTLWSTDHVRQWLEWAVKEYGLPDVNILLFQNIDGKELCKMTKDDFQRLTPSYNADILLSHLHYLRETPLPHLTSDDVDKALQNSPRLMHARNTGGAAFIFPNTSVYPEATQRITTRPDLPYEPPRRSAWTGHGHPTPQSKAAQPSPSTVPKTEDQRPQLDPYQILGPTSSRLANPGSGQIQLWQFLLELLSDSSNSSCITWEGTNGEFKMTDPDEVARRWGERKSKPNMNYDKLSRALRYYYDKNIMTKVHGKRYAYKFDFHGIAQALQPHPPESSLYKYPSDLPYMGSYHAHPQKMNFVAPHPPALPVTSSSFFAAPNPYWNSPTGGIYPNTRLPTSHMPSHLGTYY
In a few lines:
as §1

The next test addresses ELF1 (Homo sapiens, UniProt P32519 1-619). In a few lines:
as §1

A further test concerns the target T5, EHF (Homo sapiens, UniProt Q9NZC4 1-300).
T5 sequence: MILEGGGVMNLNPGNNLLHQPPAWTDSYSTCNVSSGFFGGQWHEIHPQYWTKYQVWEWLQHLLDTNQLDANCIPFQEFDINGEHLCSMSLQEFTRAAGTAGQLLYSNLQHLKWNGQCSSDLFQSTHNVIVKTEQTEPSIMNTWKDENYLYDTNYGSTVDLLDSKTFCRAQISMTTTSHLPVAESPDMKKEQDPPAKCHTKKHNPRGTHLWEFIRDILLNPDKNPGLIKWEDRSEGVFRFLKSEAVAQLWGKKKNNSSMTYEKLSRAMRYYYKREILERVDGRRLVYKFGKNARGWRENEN
In a few lines: as §1

In a further test the target is SPI1 (Homo sapiens, UniProt P17947 1-270). In a few lines: as §1
For a further test, the target named is SPIB (Homo sapiens, UniProt Q01892 1-262). The procedure, abridged: as §1
Another test deals with T6, ELK3 (Homo sapiens, UniProt P41970 1-407).
T6 sequence: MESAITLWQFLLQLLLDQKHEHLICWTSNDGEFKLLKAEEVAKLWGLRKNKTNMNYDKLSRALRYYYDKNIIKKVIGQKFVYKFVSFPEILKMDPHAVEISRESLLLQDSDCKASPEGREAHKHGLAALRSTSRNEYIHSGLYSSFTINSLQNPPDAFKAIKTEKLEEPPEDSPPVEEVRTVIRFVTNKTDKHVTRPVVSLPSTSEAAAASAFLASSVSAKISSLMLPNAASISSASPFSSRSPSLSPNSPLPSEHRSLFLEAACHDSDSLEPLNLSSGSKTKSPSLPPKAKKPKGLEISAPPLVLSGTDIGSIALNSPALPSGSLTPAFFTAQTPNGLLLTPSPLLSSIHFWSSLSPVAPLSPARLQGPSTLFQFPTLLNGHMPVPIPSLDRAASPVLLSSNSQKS
The procedure, abridged: as §1

The target of another test is T7, FEV (Homo sapiens, UniProt Q99581 1-238).
T7 sequence: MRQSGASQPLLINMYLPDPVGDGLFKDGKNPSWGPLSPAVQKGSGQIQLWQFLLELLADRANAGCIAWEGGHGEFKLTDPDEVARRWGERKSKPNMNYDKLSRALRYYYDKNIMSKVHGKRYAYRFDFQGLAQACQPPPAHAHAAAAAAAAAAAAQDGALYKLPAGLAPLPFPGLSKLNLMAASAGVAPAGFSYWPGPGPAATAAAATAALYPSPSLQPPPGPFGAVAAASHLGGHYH
In a few lines: as §1

Another test deals with ETV5 (Homo sapiens, UniProt P41161 1-510). The procedure, abridged: as §1
A further test has as its target T8, SPIC (Homo sapiens, UniProt Q8N5J4 1-248).
T8 sequence: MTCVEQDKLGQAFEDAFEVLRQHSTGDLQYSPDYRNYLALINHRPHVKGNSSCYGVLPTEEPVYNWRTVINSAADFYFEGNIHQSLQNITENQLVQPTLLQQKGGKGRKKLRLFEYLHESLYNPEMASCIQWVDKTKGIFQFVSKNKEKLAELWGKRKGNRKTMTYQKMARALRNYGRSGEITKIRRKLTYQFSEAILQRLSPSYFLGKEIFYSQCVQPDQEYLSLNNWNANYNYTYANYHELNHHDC
The procedure, abridged:
as §1

In the next test the target is ELF4 (Homo sapiens, UniProt Q99607 1-663). In a few lines: as §1
The next test addresses T9, ELK4 (Homo sapiens, UniProt P28324-2 1-405).
T9 sequence: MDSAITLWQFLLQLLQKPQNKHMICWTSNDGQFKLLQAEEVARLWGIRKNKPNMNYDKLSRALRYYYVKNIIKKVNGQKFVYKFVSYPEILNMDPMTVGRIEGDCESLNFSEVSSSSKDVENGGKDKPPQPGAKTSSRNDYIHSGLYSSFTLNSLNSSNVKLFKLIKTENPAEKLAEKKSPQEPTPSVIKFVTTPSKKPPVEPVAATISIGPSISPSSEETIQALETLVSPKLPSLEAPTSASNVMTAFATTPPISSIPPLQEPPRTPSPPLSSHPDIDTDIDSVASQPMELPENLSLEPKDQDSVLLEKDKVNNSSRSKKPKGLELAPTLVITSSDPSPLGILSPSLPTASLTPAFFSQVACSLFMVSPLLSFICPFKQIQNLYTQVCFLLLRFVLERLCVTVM
In a few lines: as §1

The next test has as its target T10, ETV2 (Homo sapiens, UniProt O00321 1-342).
T10 sequence: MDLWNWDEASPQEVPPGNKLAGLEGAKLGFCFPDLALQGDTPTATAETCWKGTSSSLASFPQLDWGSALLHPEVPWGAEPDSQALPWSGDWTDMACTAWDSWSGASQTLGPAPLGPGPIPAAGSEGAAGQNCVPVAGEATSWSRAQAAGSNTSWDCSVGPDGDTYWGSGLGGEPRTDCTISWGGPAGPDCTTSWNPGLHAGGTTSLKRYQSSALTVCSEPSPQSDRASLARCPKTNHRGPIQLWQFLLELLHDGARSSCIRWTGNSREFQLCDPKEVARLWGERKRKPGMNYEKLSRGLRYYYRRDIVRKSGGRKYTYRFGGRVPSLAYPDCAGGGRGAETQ
In a few lines: as §1

The next test deals with T11, ELF3 (Homo sapiens, UniProt P78545 1-371).
T11 sequence: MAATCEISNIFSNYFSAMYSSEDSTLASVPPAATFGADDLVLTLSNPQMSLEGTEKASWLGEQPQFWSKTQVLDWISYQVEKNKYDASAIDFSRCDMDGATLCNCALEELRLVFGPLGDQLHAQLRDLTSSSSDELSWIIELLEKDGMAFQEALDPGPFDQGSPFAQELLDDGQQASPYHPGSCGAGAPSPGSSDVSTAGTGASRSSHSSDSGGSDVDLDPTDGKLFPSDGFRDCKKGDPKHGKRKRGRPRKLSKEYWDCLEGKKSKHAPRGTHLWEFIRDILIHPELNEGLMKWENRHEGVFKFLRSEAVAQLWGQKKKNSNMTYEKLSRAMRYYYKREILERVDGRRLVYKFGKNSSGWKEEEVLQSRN
The procedure, abridged:
as §1

In the next test the target is ETV1 (Homo sapiens, UniProt P50549 1-477). The procedure, abridged: as §1
Chain of ETV1 (P50549 whole entry): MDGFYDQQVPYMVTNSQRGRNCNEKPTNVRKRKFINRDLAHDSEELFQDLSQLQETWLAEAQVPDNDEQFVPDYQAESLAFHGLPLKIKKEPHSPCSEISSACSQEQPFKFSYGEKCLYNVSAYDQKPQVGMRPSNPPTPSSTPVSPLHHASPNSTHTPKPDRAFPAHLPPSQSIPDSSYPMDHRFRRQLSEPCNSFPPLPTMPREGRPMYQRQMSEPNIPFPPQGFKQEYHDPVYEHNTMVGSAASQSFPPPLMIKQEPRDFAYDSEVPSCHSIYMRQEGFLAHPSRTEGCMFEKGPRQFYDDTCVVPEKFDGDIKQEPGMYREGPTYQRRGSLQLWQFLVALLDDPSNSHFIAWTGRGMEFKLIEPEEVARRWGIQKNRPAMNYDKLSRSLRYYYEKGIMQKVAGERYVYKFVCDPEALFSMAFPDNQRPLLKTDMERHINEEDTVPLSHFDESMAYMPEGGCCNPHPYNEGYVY

Chain of ELF4 (Q99607 whole entry): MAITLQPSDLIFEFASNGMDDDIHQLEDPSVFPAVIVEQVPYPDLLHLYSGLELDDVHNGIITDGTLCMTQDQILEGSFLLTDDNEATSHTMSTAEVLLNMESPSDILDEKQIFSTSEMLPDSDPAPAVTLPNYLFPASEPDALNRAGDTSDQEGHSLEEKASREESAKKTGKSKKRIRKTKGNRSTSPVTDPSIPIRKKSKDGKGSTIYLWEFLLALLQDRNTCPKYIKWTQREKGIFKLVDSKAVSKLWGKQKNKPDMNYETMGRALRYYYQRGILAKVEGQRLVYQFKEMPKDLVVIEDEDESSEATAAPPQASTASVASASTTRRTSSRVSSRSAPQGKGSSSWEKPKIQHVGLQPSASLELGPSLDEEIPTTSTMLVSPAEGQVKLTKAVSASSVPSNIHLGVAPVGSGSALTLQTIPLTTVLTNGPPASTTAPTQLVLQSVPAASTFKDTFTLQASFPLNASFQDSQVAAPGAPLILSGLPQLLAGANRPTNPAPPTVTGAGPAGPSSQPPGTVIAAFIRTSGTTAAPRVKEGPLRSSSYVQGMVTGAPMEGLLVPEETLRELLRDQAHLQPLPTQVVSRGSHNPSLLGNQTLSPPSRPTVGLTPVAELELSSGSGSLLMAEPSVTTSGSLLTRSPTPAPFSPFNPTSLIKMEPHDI
Chain of SPIB (Q01892 whole entry): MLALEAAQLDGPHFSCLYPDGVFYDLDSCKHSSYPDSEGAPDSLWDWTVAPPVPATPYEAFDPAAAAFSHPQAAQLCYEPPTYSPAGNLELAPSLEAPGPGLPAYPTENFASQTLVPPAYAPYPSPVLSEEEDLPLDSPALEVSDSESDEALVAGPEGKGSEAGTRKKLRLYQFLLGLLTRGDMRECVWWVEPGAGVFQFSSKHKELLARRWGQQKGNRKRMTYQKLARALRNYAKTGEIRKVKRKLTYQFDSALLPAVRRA
Chain of ETV5 (P41161 whole entry): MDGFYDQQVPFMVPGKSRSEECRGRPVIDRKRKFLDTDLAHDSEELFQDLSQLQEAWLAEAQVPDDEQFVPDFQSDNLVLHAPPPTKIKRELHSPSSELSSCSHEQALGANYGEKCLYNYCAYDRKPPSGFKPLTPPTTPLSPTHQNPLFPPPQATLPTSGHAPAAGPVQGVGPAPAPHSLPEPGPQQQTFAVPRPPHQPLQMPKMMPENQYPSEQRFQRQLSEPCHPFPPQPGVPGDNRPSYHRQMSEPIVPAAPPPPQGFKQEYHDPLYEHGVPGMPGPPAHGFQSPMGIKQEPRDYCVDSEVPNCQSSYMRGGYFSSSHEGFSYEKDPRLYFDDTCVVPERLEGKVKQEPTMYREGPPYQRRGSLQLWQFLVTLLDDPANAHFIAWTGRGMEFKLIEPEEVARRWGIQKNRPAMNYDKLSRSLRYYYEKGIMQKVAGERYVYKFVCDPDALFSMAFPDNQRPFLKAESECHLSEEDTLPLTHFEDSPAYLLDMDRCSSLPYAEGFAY
Chain of ELF1 (P32519 whole entry): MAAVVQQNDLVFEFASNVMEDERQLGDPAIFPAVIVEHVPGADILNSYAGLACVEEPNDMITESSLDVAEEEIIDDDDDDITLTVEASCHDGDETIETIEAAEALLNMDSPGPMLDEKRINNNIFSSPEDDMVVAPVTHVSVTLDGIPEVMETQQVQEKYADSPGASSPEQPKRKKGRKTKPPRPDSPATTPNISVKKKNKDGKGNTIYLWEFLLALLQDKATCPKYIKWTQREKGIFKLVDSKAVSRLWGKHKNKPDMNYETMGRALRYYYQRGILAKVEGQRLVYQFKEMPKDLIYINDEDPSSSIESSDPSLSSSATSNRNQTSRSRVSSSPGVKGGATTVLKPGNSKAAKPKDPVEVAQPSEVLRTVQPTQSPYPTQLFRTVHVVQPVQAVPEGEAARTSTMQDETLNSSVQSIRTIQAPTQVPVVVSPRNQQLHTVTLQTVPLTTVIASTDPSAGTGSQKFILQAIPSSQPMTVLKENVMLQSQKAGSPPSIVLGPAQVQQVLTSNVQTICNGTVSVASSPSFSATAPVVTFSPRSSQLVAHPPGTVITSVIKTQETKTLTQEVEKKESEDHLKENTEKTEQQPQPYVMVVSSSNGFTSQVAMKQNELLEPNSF

On to TGGTGT, for which the binding signal in the test with FLI1 was 1.28 fold enrichment (6-mer frequency, TF over GST control); in the test with ELK1, 1.18 fold enrichment (6-mer frequency, TF over GST control); with GABPA, 1.35 fold enrichment (6-mer frequency, TF over GST control); in the test with ERG, 1.33 fold enrichment (6-mer frequency, TF over GST control); with ELF1, 1.33 fold enrichment (6-mer frequency, TF over GST control); with EHF, 1.31 fold enrichment (6-mer frequency, TF over GST control). In addition, the binding signal is 1.23 fold enrichment (6-mer frequency, TF over GST control) with SPI1; 1.18 fold enrichment (6-mer frequency, TF over GST control) in the test with SPIB; 1.4 fold enrichment (6-mer frequency, TF over GST control) with ELK3; 1.14 fold enrichment (6-mer frequency, TF over GST control) with FEV; 1.26 fold enrichment (6-mer frequency, TF over GST control) with ETV5; 1.09 fold enrichment (6-mer frequency, TF over GST control) in the test with SPIC. Further, the binding signal is 1.34 fold enrichment (6-mer frequency, TF over GST control) in the test with ELF4; 1.31 fold enrichment (6-mer frequency, TF over GST control) in the test with ELK4; 1.45 fold enrichment (6-mer frequency, TF over GST control) in the test with ETV2; 1.25 fold enrichment (6-mer frequency, TF over GST control) with ELF3; 1.2 fold enrichment (6-mer frequency, TF over GST control) with ETV1.
With CCTCAC, the binding signal with FLI1 is 1.29 fold enrichment (6-mer frequency, TF over GST control); with ELK1, 1.3 fold enrichment (6-mer frequency, TF over GST control); in the test with GABPA it was 1.26 fold enrichment (6-mer frequency, TF over GST control); with ERG it was 1.22 fold enrichment (6-mer frequency, TF over GST control); in the test with ELF1 it was 1.22 fold enrichment (6-mer frequency, TF over GST control); with EHF, 1.28 fold enrichment (6-mer frequency, TF over GST control). The binding signal was 1.28 fold enrichment (6-mer frequency, TF over GST control) in the test with SPI1; 1.21 fold enrichment (6-mer frequency, TF over GST control) with SPIB; 1.33 fold enrichment (6-mer frequency, TF over GST control) with ELK3; 1.27 fold enrichment (6-mer frequency, TF over GST control) in the test with FEV; 1.25 fold enrichment (6-mer frequency, TF over GST control) in the test with ETV5; 1.11 fold enrichment (6-mer frequency, TF over GST control) with SPIC. For the same sequence, the binding signal in the test with ELF4 was 1.31 fold enrichment (6-mer frequency, TF over GST control); in the test with ELK4 it was 1.16 fold enrichment (6-mer frequency, TF over GST control); with ETV2 it was 1.24 fold enrichment (6-mer frequency, TF over GST control); in the test with ELF3, 1.2 fold enrichment (6-mer frequency, TF over GST control); in the test with ETV1, 1.27 fold enrichment (6-mer frequency, TF over GST control).
